High-throughput results (PubChem)
U2OS ROS induce = cancer cell ROS induction. U2OS ROS induction, H2DCF-DA fluorescence. ROS induction (% of piperlongumine), % at 10 µM. 46,000 compounds, 2% hits; in the data active = ROS induction above about 79%, passing the limit was not always enough;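 note: 0% = DMSO vehicle median and 100% = reference compound median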
* marks the source's active call; other numbers are inactive results. The full list was thinned out, with hits kept by preference.

SMILES	U2OS ROS induce
CC(C)NC(=O)N(C)C[C@@H]1Oc2ccc(NC(=O)Nc3ccc4c(c3)OCO4)cc2CC(=O)N([C@H](C)CO)C[C@@H]1C	6.0
Cc1noc(C)c1NC(=O)Nc1ccc2c(c1)C(=O)N([C@H](C)CO)C[C@H](C)[C@@H](CN(C)Cc1ccc(Oc3ccccc3)cc1)O2	2.3
CC(=O)Nc1ccc(C(=O)Nc2cccc(NC(=O)c3ccco3)c2)cc1	4.0
CC(C)c1cc(NC(C)c2ccccc2)n2c(nc3ccccc32)c1C#N (centres undefined)	257.2*
O=C1O[C@H](c2ccccc2)[C@H](c2ccccc2)N2[C@H]1[C@@H](C(=O)N1CCN(c3ncccn3)CC1)[C@]1(C(=O)Nc3ccc(C#CC4=CCCCC4)cc31)[C@H]2c1ccccc1OCCO	68.3
COc1ccc(S(=O)(=O)Nc2ccc3c(c2)C(=O)N([C@@H](C)CO)C[C@H](C)[C@@H](CN(C)Cc2ccc(-c4ccccc4)cc2)O3)cc1	127.9*
COCCN1C(=O)/C(=C/c2cc(C)n(-c3ccncc3)c2C)C(=O)N(c2ccccc2)C1=O	2.0
C[C@@H]1CN([C@H](C)CO)C(=O)c2cc(NS(=O)(=O)c3ccc(Cl)cc3)ccc2O[C@H]1CN(C)S(=O)(=O)c1ccc(F)cc1	-11.0
Cc1nc(C)c(C(=O)C2C(=O)C(=O)N(CCN(C)C)C2c2ccccc2F)s1 (centres undefined)	-3.5
COC(=O)C(CC#Cc1ccc2c(c1)[C@]1(C(=O)N2)[C@H](c2ccccc2OCCO)N2[C@H](c3ccccc3)[C@H](c3ccccc3)OC(=O)[C@H]2[C@@H]1C(=O)NC[C@H](O)c1ccccc1)C(=O)OC	204.9*
Cc1cc(-c2noc(-c3snnc3C)n2)no1	-5.3
C[C@H]1CN([C@@H](C)CO)C(=O)c2cc(NC(=O)Nc3ccc4c(c3)OCO4)ccc2O[C@@H]1CN(C)S(=O)(=O)c1ccc(F)cc1	0.0
COc1ccc(CN(C)C[C@H]2Oc3ccc(NC(=O)Nc4ccc(OC)cc4)cc3CC(=O)N([C@@H](C)CO)C[C@@H]2C)cc1	10.9
CC1(C)O[C@@H]2[C@H](O1)[C@@H](CO)O[C@H]2n1cnc2c(N)ncnc21	84.7*
CN1CCC(=C2c3ccccc3CCc3sccc32)CC1	-2.6
Cc1ccc(S(=O)(=O)Nc2ccc3c(c2)C(=O)N([C@@H](C)CO)C[C@H](C)[C@@H](CN(C)Cc2ccc(Oc4ccccc4)cc2)O3)cc1	109.9*
CS(=O)(=O)NCC(c1cccnc1)N1CCN(Cc2ccccc2)CC1 (centres undefined)	24.0
CCOC(=O)c1c(CN2CCOCC2)n(C)c2ccc(O)cc12	43.3
O=C(Nc1ccccc1N1CCOCC1)c1ccccc1	-9.1
C[C@H](CO)N1C[C@H](C)[C@H](CN(C)Cc2ccc(Oc3ccccc3)cc2)Oc2c(NC(=O)C3CCCCC3)cccc2C1=O	25.5
NC(N)=NC(N)=Nc1cccc(Cl)c1	-0.4
O=C1O[C@H](c2ccccc2)[C@H](c2ccccc2)N2[C@H]1[C@@H](C(=O)NC[C@H](O)c1ccccc1)[C@]1(C(=O)Nc3ccccc31)[C@H]2c1ccc(O)cc1	27.8
CN(C(=O)C(Cl)Cl)c1ccc(OC(=O)c2ccco2)cc1	-4.8
C[C@H](CO)N1C[C@H](C)[C@H](CN(C)Cc2ccc(Cl)c(Cl)c2)Oc2ccc(NS(=O)(=O)c3ccc(Cl)cc3)cc2CC1=O	5.6
COc1cccc(S(=O)(=O)N(C)C[C@@H]2Oc3ncc(C#Cc4ccc(OC)c(OC)c4)cc3C(=O)N([C@H](C)CO)C[C@@H]2C)c1	47.3
Cc1noc(C)c1NC(=O)N(C)C[C@H]1Oc2ccc(NC(=O)Cc3ccccc3)cc2CC(=O)N([C@H](C)CO)C[C@H]1C	6.0
CC1(C)OC2C(CO)OC(n3cnc4c(=O)[nH]cnc43)C2O1 (centres undefined)	33.5
COC(=O)c1cc(NC(=O)CN(c2ccccc2F)S(C)(=O)=O)ccc1Cl	0.5
C[C@@H]1CCCCO[C@H](CN(C)C(=O)c2ccccc2)[C@@H](C)CN([C@H](C)CO)C(=O)c2cc(NS(=O)(=O)c3ccccc3)ccc2O1	-3.6
C=CCNC(=O)[C@H]1[C@@H]2C(=O)O[C@@H](c3ccccc3)[C@@H](c3ccccc3)N2[C@@H](c2ccccc2OCCO)[C@]12C(=O)Nc1ccc(C#CCC(C(=O)OC)C(=O)OC)cc12	184.9*
